Compound activity deposited in PubChem BioAssay by Sanford-Burnham Center for Chemical Genomics.
Peg3 prom inh-1: reduces Peg3 promoter-driven luciferase expression in HeLa. HeLa PEG-Prom luciferase reporter, luminescence, overnight. inhibition, % at 20 µM. 1.7% of 360,000 active;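 active = inhibition of at least 50% at 20 µM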
KKLEB cytotox: reduces viability of KKLEB cystic fibrosis airway cells; KKLEB CF airway cells viability, ATPlite luminescence, overnight; active compounds read low; cells stimulated with P. aeruginosa culture filtrate; activity change (cytotoxicity), % at 5 µM; 0.36% of 360,000 active; AID 602141;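 active = corrected activity change at or below -50% at 5 µM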
CF NFkB inh: inhibitors of cystic fibrosis induced NF-kB | KKLEB NF-kB-GFP reporter, PAF-induced, GFP fluorescence overnight | AID 588850 | inhibition, % at 5 µM | 0.86% of 360,000 active;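 active = at least 50% inhibition at 5 µM, scaled per plate between neutral and stimulator controls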;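 note: PAF is a Pseudomonas aeruginosa culture filtrate used as stimulus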
TROY NFkB inh: inhibitors of TROY-dependent NF-kB signaling. Q293 LMP1-TROYcd NF-kB luciferase reporter, 4 h. AID 1347056. 0.98% of 360,000 active. inhibition, % at 10 µM;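 active = compounds whose plate-normalised and pattern-corrected inhibition of the luciferase reporter signal at the single screening dose is 50% or more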
TWEAK-Fn14 inh: inhibitors of TWEAK-Fn14 interaction signaling | TWEAK-stimulated Fn14 reporter cells, luciferase luminescence, 8 h | inhibition, % at 10 µM | 2% of 360,000 active; in the data active = inhibition above about 50%
HIF-2a block: inhibitors of HIF-2a; 786-0 RCC cells HIF-2a reporter, luciferase luminescence, overnight; inhibition, % at 18.8 µM; 0.72% of 360,000 active; AID 624352;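 active = inhibition of the luminescence signal of 40% or more relative to plate controls, in a single-dose primary screen at 18.75 µM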
Peg3 prom inh-2: confirmation of Peg3 promoter inhibitors | shares compounds with Peg3 prom inh-1 | AID 602417 | inhibition, % at 20 µM | 84% of 1,300 active | HeLa PEG-Prom luciferase reporter, luminescence, overnight;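 active = at 20 µM dose, 40% or more inhibition averaged across four replicates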
Large screens that a line does not name were inactive (follow-up assays come after a bar, where shown). A selection: hits, their analogues and other compounds. The true share with any hit is near 4%.

CC(=O)N[C@H](Cc1c[nH]c2ccccc12)C(=O)O	none
COc1ccc(Cc2nnc(SCC(=O)N(C)CC(=O)Nc3ccc(C)cc3)o2)cc1	none
Cc1nc(NC(=O)/C=C/c2ccccc2)sc1C(=O)Nc1ccc(Cl)cc1	Peg3 prom inh-1 52.8 | Peg3 prom inh-2 inactive
COc1ccc(N(Cc2cc3cc(OC)ccc3[nH]c2=O)S(=O)(=O)c2ccc(NC(C)=O)cc2)cc1	Peg3 prom inh-1 62, KKLEB cytotox -101, CF NFkB inh 80 | Peg3 prom inh-2 61
N#C/C(=C\c1cccs1)C(=O)NCc1ccccc1	none
O=C(/C=C/Nc1ccccc1Br)c1ccccn1	Peg3 prom inh-1 90, TROY NFkB inh 84, TWEAK-Fn14 inh 104, HIF-2a block 85 | Peg3 prom inh-2 87
CC(C)CC(N)c1csc(NC(=O)Nc2ccccc2C(C)(C)C)n1 (configuration not stated)	Peg3 prom inh-1 67 | Peg3 prom inh-2 91
CCNC(=S)N1CCN(c2ccccn2)CC1	none
CC1(C(=O)NS(=O)(=O)c2ccccc2Cl)CCN1C(=O)Cc1cccc2ccccc12 (configuration not stated)	none
COc1ccc(-c2nc3c(C)cc(Br)cn3c2Cc2ccsc2)cc1OC	none
O=C(Nc1nnc(-c2ccncc2)s1)Nc1ccccc1F	none
COc1ccccc1OCCn1cc(C(=O)C(C)C)c2ccccc21	none
O=C(CN1C(=O)c2ccccc2C1=O)Oc1ccc(Cl)cc1	none
N#C/C(=C\c1ccc(OCc2ccc(C(=O)O)cc2)cc1)C(=O)N1CCOCC1	Peg3 prom inh-1 71 | Peg3 prom inh-2 76
C=C(C)CN(CC)C(=O)CN1C(=O)NC(C)(c2ccc3ccccc3c2)C1=O (configuration not stated)	none
Cc1ccccc1-c1nc(CN2CCC(C(=O)NC3CCN(Cc4ccccc4)CC3)CC2)c(C)o1	Peg3 prom inh-1 56 | Peg3 prom inh-2 inactive
COc1ccc(CNC(=O)Nc2nc(C(N)Cc3ccc(F)cc3)cs2)cc1 (configuration not stated)	Peg3 prom inh-1 96 | Peg3 prom inh-2 98
O=[N+]([O-])c1cc(Cl)ccc1Oc1ccc(-c2nnco2)cc1	TROY NFkB inh 61.6
COc1ccccc1C1CCN(C(=O)c2ccccc2)CC1	none
O=C(COC(=O)c1ccccc1[N+](=O)[O-])c1ccc2c(c1)OCO2	TROY NFkB inh 78, TWEAK-Fn14 inh 78
CCOC(=O)CN(C(=O)CSc1nnc2c(n1)[nH]c1ccc(F)cc12)c1ccccc1	Peg3 prom inh-1 56.3 | Peg3 prom inh-2 49.0
CCCn1c(=N)n(CC(=O)c2ccc(Cl)cc2)c2ccccc21	Peg3 prom inh-1 65.8 | Peg3 prom inh-2 60.1
Cc1ccc(CC2(OCCN(C)C)CCC(C(C)(C)C)CC2)cc1 (configuration not stated)	Peg3 prom inh-1 95.4 | Peg3 prom inh-2 100.8
Cc1nc(N2CCN(S(=O)(=O)c3ccccc3C#N)CC2)c2c(-c3ccccc3)csc2n1	Peg3 prom inh-1 53.8 | Peg3 prom inh-2 61.7
CN=c1scc(-c2ccccc2F)n1/N=C/c1ccc[nH]1	Peg3 prom inh-1 90.7, KKLEB cytotox -55.1, TROY NFkB inh 82.9, TWEAK-Fn14 inh 104.9, HIF-2a block 92.0 | Peg3 prom inh-2 92.1
COc1ccc(-c2c(N)cnc(C(=O)O)c2C)c(OCc2ccccc2)c1OC	none
Cc1ccc(S(=O)(=O)N(C)C)cc1NC(=O)c1cncc(Br)c1	Peg3 prom inh-1 54.7 | Peg3 prom inh-2 69.2
O=C(NCc1ccc(F)cc1F)[C@@H]1CCCN1C(=O)[C@@H]1CCCN1C(=O)c1ccccc1	none (no result: Peg3 prom inh-1, KKLEB cytotox, CF NFkB inh)
COc1ccc(/C=N/NC(=O)c2ccc(N(C)S(=O)(=O)c3ccccc3)cc2)cc1	TWEAK-Fn14 inh 51
O=C(C(=O)N(Cc1ccccc1)Cc1ccccc1)c1c(-c2ccccc2)[nH]c2ccccc12	Peg3 prom inh-1 64, KKLEB cytotox -81, CF NFkB inh 94, TWEAK-Fn14 inh 52 | Peg3 prom inh-2 68
S=C(Nc1ccc(N2CCOCC2)cc1)Nc1ccc2snnc2c1	TROY NFkB inh 75.8, TWEAK-Fn14 inh 72.9
CC(=O)Nc1ccc(NC(=O)c2nc(S(=O)(=O)Cc3ccccc3)ncc2Cl)cc1	Peg3 prom inh-1 102, KKLEB cytotox -77, CF NFkB inh 96, TWEAK-Fn14 inh 58 | Peg3 prom inh-2 96
CC(=O)Nc1ccc(S(=O)(=O)N(Cc2cccnc2)Cc2cc3ccccc3[nH]c2=O)cc1	Peg3 prom inh-1 56, CF NFkB inh 81 | Peg3 prom inh-2 46
CCCSc1ccc2nc(-c3ccccc3)cn2c1	Peg3 prom inh-1 76.6, KKLEB cytotox -69.8, TROY NFkB inh 77.9, TWEAK-Fn14 inh 97.3, HIF-2a block 68.5 | Peg3 prom inh-2 69.1
Cc1ccccc1NC(=O)C(=Cc1ccc(C(=O)O)cc1)C(=O)Nc1ccccc1C	Peg3 prom inh-1 59.4, TWEAK-Fn14 inh 77.9, HIF-2a block 41.7 | Peg3 prom inh-2 50.2
O=C(Nc1cccc(-c2ccc(N3CCCCC3)nn2)c1)c1ccco1	none
CCOC(=O)N1CCC(N2Cc3cccc(C(=O)Nc4ccccc4OC)c3C2=O)CC1	none
COc1ccccc1-c1cc(C(=O)N/N=C/c2ccoc2)c2ccccc2n1	none
COc1ccccc1N1CCN(C2CCCN(C(=O)CN3CCCCC3=O)C2)CC1 (configuration not stated)	none
c1ccc(Nc2nc(-c3ccccn3)cs2)cc1	none
CN1CCN(c2nc(-c3ccccc3)nc(-c3ccccc3)c2C#N)CC1	none
CC1CCc2cc(F)ccc2N1C(=O)CSc1nnc2c(n1)[nH]c1ccc(F)cc12 (configuration not stated)	Peg3 prom inh-1 99.8 | Peg3 prom inh-2 inactive
C[C@H]1CN([C@@H](C)CO)C(=O)c2cccc(NC(=O)Nc3ccc(F)cc3)c2O[C@@H]1CN(C)Cc1ccc(C(=O)O)cc1	none
CN(C)c1ccc(NC(=S)c2ccccn2)cc1	Peg3 prom inh-1 90.4, KKLEB cytotox -55.1, TROY NFkB inh 81.4, TWEAK-Fn14 inh 99.0, HIF-2a block 54.3 | Peg3 prom inh-2 66.4
CC1(C)CC2(OC2c2ccccc2)C(=O)c2ccccc21 (configuration not stated)	none
O=C(COc1ccc(Br)cc1)NCCNC(=O)c1ccncc1	none
CCOC(=O)C1CCCN(c2ccc(NC(=O)c3snc4c(=O)[nH]c(C)nc34)cc2)C1 (configuration not stated)	TROY NFkB inh 51.4
COc1cc(-c2nc(-c3ccccc3)c(-c3cccs3)[nH]2)cc(OC)c1O	none
